As a reminder, the viability is a read-out of living cells in per cent, often relative to untreated cells.

Entries with a potency or affinity are not part of this list. Unmarked numbers belong to inactive results. The rule behind the calls is not given here.

This assay can be described thus: Vero cell cytotoxicity, dose response, cytotoxicity control for M. tuberculosis growth inhibitor project, Vero cells, purified and synthesized compounds, set 5 (AID 504909). The settings on record: series mostly up to 100 µM; viability: at the top concentration.
Consider `NC(=O)c1cnccn1`, for which the “viability” value was 97.8%.
For the compound `COC(=O)c1ccc(CNc2c(N3CCCC3)c(=O)c2=O)cc1`, the “viability” value was 102%.
The same measure for `NNC(=O)c1ccncc1`: 107%; for `Cc1nc(SCC(=O)NCCC(C)C)[nH]c(=O)c1C`: 93.5%.
The value for `CCC(Sc1nc2c(c(=O)[nH]1)CCC2)C(=O)Nc1cccc(OC)c1` (centres undefined) was 90.8%.
Take `CCSc1nc(C)c(C)c(=O)[nH]1`: the “viability” value is 100%.
As for `CC(C)CCNC(=O)CSc1nc2ccccc2c(=O)[nH]1`, the “viability” value was 99.5%.
Take `O=C(CSc1ccccn1)NC1CCCCC1`: the “viability” value is 91%.
The value for `Cc1ccc(NC(=O)COC(=O)CCc2c[nH]c3ccccc23)cc1[N+](=O)[O-]` was 102%; that for `O=c1[nH]c(=S)[nH]c2ccccc12` was 81.5%.
As for `O=C(CSc1nccc(=O)[nH]1)NC1CCCCC1`, the “viability” value was 94.8%.
As to `CCC(Sc1nc2ccccc2c(=O)[nH]1)C(=O)NC1CCCCC1` (centres undefined), the “viability” value was 99.5%.
Consider `CCC(Sc1nc2ccccc2c(=O)[nH]1)C(=O)Nc1cccc(OC)c1` (centres undefined), for which the “viability” value was 91.9%.
On to `CN[C@@H]1[C@H](O[C@H]2[C@H](O[C@H]3[C@H](O)[C@@H](O)[C@H](N=C(N)N)[C@@H](O)[C@@H]3N=C(N)N)O[C@@H](C)[C@]2(O)C=O)O[C@@H](CO)[C@H](O)[C@H]1O`, for which the “viability” value is 106%.
The same measure for `Cc1nc(SCC(=O)NC2CCCC2)[nH]c(=O)c1C`: 91.4%; for `CC[N+](C)(CC)CCCCOc1ccc2c(c1)C(=O)c1cc(OCCCC[N+](C)(CC)CC)ccc1-2`: 90.1%.
The value for `O=C(CSc1nc2ccccc2c(=O)[nH]1)NC1CCCC1` was 95.4%.
The value for `Nc1c(C(=O)NC2CCCCC2)nsc1C(=O)OCC(=O)NC1CCCCC1` was 102%; that for `O=C(CSc1nc2c(c(=O)[nH]1)CCCC2)NC1CCCCC1` was 82.8%.

For the origin of these results see PubChem BioAssay AID504909 (Southern Research Specialized Biocontainment Screening …, 2011).
